# Screens deposited in PubChem BioAssay by several laboratories.
# SIRT5 block: blocks human SIRT5 desuccinylation of peptide; Q9NXA8; Purified SirT5, succinyl-peptide AMC, trypsin-coupled fluorescence; inhibition, % at 15 µM; 330,000 tested, 1.1% active; in the data active = inhibition above about 15%
# Target sequence (Q9NXA8 whole entry, looked up): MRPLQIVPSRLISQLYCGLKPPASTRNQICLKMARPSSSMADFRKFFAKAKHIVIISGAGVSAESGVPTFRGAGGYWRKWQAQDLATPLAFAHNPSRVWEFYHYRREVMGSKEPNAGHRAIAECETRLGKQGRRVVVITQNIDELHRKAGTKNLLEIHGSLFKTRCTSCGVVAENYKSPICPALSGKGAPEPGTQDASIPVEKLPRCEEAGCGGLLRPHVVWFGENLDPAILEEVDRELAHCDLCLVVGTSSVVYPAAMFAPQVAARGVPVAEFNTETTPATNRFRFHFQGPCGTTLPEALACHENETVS
# CASP6 VEID inh: inhibitors of human caspase-6; P55212; purified caspase-6, Z-VEID-R110 cleavage fluorescence; inhibition, % at 12.5 µM; 350,000 tested, 0.53% active;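 active = mean inhibition across replicates at least about 35%, with every replicate also reaching that limit, limit read from the data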;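 also: 0% = median of neutral control wells and 100% = no fluorescence left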
# Target sequence (P55212 24-179 limits assumed): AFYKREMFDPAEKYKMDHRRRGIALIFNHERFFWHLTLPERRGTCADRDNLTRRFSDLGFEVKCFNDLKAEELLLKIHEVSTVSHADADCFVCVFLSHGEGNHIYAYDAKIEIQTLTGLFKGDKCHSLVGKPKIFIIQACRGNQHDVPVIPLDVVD
# Target sequence (P55212 194-293 limits assumed): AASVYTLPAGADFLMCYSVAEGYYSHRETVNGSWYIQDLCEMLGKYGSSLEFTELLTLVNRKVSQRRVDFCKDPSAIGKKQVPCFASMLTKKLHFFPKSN
# SUMO HTRF inh: SUMOylation inhibition | P63279 | HTRF SUMOylation assay, SAE1/SAE2 + UBC9, in vitro | 290,000 tested, 0.36% active | inhibition, % at 35 µM; in the data active = inhibition above about 50%, passing the limit was not always enough
# NSD2 HMT inh: blocks human histone methyltransferase NSD2 | NSD2 peptide methylation, AlphaScreen, 120 min | 310,000 tested, 0.54% active | inhibition, % at 12.5 µM | AID 743445; in the data active = inhibition above about 50%
# * hit, by the source's call; . = not tested or not shown; ! = a repeat was not active. Hits are enriched below; roughly 1.6% of the tested compounds scored in any of these assays.
SMILES,SIRT5 block,CASP6 VEID inh,SUMO HTRF inh,NSD2 HMT inh
Cc1ccc(S(=O)(=O)N(C)C[C@H]2Oc3ccc(NC(=O)Cn4cnnn4)cc3CC(=O)N([C@@H](C)CO)C[C@H]2C)cc1,34*,0,.,.
O=C(CC1CC1)N1CC2(C1)[C@H](c1ccccc1)[C@H](CO)N2C(=O)C1CCOCC1,0,1,.,.
COc1ccc(NC(=O)N(C)C[C@H]2Oc3ccc(NS(=O)(=O)c4ccc(Cl)cc4)cc3CC(=O)N([C@@H](C)CO)C[C@@H]2C)cc1,2,2,.,.
Cc1ccccc1NC(=S)NCc1ccco1,.,.,3,2
C[C@@H]1CN([C@H](C)CO)C(=O)c2cc(N(C)C)ccc2O[C@@H](C)CCCCO[C@@H]1CN(C)Cc1ccc2c(c1)OCO2,1,-2,.,.
C/C=C(/C)C(=O)O[C@@H]1c2c(ccc3ccc(=O)oc23)OC(C)(C)[C@@H]1OC(=O)/C(C)=C\C,31*,-6,-40,.
COc1ccc(NC(=O)Nc2ccc3c(c2)C(=O)N([C@@H](C)CO)C[C@H](C)[C@H](CN(C)Cc2ccc(Cl)c(Cl)c2)O3)cc1,19*,0,.,.
CNC[C@@H]1OCCCC[C@@H](C)Oc2ccc(NS(=O)(=O)c3cn(C)cn3)cc2C(=O)N([C@H](C)CO)C[C@@H]1C,-2,0,.,.
COc1cccc(C#Cc2ccc([C@@H]3[C@H](CO)N4C(=O)CN(C(C)=O)C[C@@H]34)cc2)c1,12,0,.,.
CCCN(C[C@H]1[C@H](c2ccccc2)[C@@H](CO)N1C(C)=O)C(=O)NC(C)C,33*!,2,.,.
CC(C)C(=O)N=c1sc2cc(F)cc(F)c2n1C,17*,1,11,.
CCN(Cc1ccccc1)S(=O)(=O)CCNC(=O)c1ccc(OC)cc1,35*,1,.,0
C[C@@H]1CCCCO[C@H](CN(C)Cc2ccc(C(=O)O)cc2)[C@H](C)CN([C@H](C)CO)C(=O)c2cc(NC(=O)CCCN(C)C)ccc2O1,0,0,.,.
C[C@@H]1CN([C@@H](C)CO)C(=O)CCCn2nncc2CO[C@@H]1CN(C)C(=O)Nc1cccc2ccccc12,-3,17,.,.
C[C@H]1CN([C@@H](C)CO)S(=O)(=O)c2ccc(C#Cc3ccncc3)cc2O[C@H]1CN(C)C(=O)C1CCC1,0,1,.,.
c1nc(N2CCOCC2)c2c3c(sc2n1)CCCC3,36*,-1,8,1
CCCNC(=S)N1CCC(NC(=O)c2ccc(C)cc2)CC1,25*,-4,8,-3
COc1ccccc1S(=O)(=O)N[C@H]1CC[C@@H](CCNC(=O)C2CC2)O[C@H]1CO,-4,0,.,.
Oc1ccc(Cl)cc1CNc1cccc2cccnc12,3,84*,66*,3
CN1CCN(NC(=O)Nc2ccc(F)cc2)CC1,-2,48*,1,.
C[C@@H]1CN([C@@H](C)CO)C(=O)c2cc(NC(=O)C3CC3)ccc2O[C@H]1CN(C)Cc1ccccc1,-4,1,.,.
C[C@@H]1CN([C@H](C)CO)C(=O)c2cc(NS(=O)(=O)c3ccc(Cl)cc3)ccc2O[C@H]1CN(C)Cc1ccc2c(c1)OCO2,20*,2,.,.
O=C(O)COc1ccccc1/C=C1\SC(=S)N(NC(=O)c2ccccc2O)C1=O,21*,15,.,.
O=C(Nc1cccc(S(=O)(=O)NC2=NCCCCC2)c1)c1cc(-c2ccco2)nc2ccccc12,0,-1,81*,9
Cc1ccc(S(=O)(=O)N(C)C[C@H]2OCc3cn(nn3)CCCC(=O)N([C@@H](C)CO)C[C@@H]2C)cc1,20*!,-1,.,.
SMILES,SIRT5 block,CASP6 VEID inh,SUMO HTRF inh,NSD2 HMT inh
COc1ccc(CCNC(=O)c2cc(CC(C)C)on2)cc1OC,15*,0,12,.
CCS(=O)(=O)N1C[C@@H](C)[C@H](OC)CN(C)C(=O)c2ccc(NC(=O)Nc3ccccc3Cl)cc2OC[C@H]1C,0,0,.,.
O=S1c2ccccc2Nc2ccccc21,25*,1,.,.
CC(C)NC(=O)Nc1ccc2c(c1)C(=O)N([C@@H](C)CO)C[C@@H](C)[C@@H](CN(C)C(=O)Nc1cccc3ccccc13)O2,-1,46*,.,.
C[C@H](CO)N1C[C@H](C)[C@@H](CN(C)Cc2ccc(Oc3ccccc3)cc2)Oc2ccc(NS(=O)(=O)c3ccccc3)cc2CC1=O,14,1,.,.
C[C@@H]1CN([C@H](C)CO)C(=O)c2cc(-c3ccccc3)cnc2O[C@H]1CN(C)C(=O)Cc1ccccc1,-4,0,.,.
Cc1ccc(S(=O)(=O)c2nc(-c3ccccc3F)oc2N2CCN(C)CC2)cc1,.,.,.,12
CCOc1ccc(-n2c(SCC(=O)N3CCCC3)nc3ccccc3c2=O)cc1,.,.,.,1
Cc1cc(C)n(C(=O)CNC(=O)c2cccs2)n1,23*,3,12,-3
CCN(C[C@H]1N[C@@H](CO)[C@@H]1c1ccc(C2=CCCC2)cc1)C(=O)c1ccncc1,4,-2,.,.
CCCC(=O)N1CCCC1(C)C(=O)Nc1ccc2c(c1)CCN2C(C)=O (configuration not stated),-1,0,.,-4
Cc1cc(=O)n(C2CCS(=O)(=O)C2)[nH]1 (configuration not stated),-6,5,90*,7
O=C(O)c1cc(NC(=O)c2cccc(C(=O)Nc3cc(C(=O)O)cc(C(=O)O)c3)c2)cc(C(=O)O)c1,0,-1,20,12
C[C@@H]1CN([C@@H](C)CO)C(=O)c2cc(NC(=O)c3ccncc3)ccc2O[C@@H]1CN(C)S(=O)(=O)c1ccc(F)cc1,-2,-1,.,.
COc1ccccc1S(=O)(=O)Nc1cc(S(=O)(=O)N2CCCCC2)ccc1N1CCOCC1,17*,.,20,-3
Cc1ccc(S(=O)(=O)N(C)C[C@@H]2Oc3c(NS(=O)(=O)c4cccs4)cccc3C(=O)N([C@H](C)CO)C[C@H]2C)cc1,1,3,.,.
Cc1ccc(S(=O)(=O)N(C)C[C@@H]2OCCCC[C@@H](C)Oc3ccc(NC(=O)NC4CCCCC4)cc3C(=O)N([C@@H](C)CO)C[C@@H]2C)cc1,15*,2,.,.
Cc1nnc(SCC(=O)N(C)C2CCCCC2)n1C,-2,55*,.,6
CCOC(=O)COc1ccc2c(C#N)c3ccccn3c2c1,-5,20,36,31
Cc1ccc(S(=O)(=O)Nc2ccc3c(c2)C(=O)N([C@@H](C)CO)C[C@H](C)[C@@H](CN(C)Cc2ccc(C(F)(F)F)cc2)OCCCC[C@@H](C)O3)cc1,17*,-1,.,.
CCCC#Cc1ccc([C@H]2[C@@H](CO)N[C@@H]2CN(C(C)=O)C2CCCC2)cc1,5,0,.,.
CC(C)NC(=O)Nc1ccc2c(c1)C(=O)N([C@@H](C)CO)C[C@H](C)[C@H](CN(C)C(=O)NC(C)C)OCCCC[C@@H](C)O2,24*,-3,.,.
C[C@H]1CN([C@@H](C)CO)C(=O)c2cccc(NC(=O)c3ccncc3)c2O[C@H]1CN(C)C(=O)NC1CCCCC1,-1,-3,.,.
O=C1CC(=O)N(Cc2ccco2)C(=S)N1,.,.,83*,.
